RTF Ca sens inh: cardiac RTF calcium desensitization; actives 0.12% (n = 340,000); IANBD-labeled cardiac RTF, Ca2+ fluorescence; AID 493244; P19429+P45379; inhibition, % at 7.15 µM;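 active = inhibition above the mean inhibition of all tested compounds plus 3 SD, cut at about 17% in these data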;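 note: assay run at fixed EC70 calcium of 1.6 mM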
RTF Ca sens act: cardiac RTF calcium sensitization. P19429+P45379. IANBD-labeled TnC RTF fluorescence at EC20 calcium; 0% EC20 calcium, 100% full calcium. activation, % at 7.2 µM. actives 0.24% (n = 340,000). AID 493008;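 active = activation above the mean over all tested compounds plus 3 SD, cut at about 30% in these data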;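 note: rise in fluorescence read as greater calcium sensitivity of cardiac thin filaments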
IDE inh: cellular human IDE inhibition | P14735 | HEK cells, FAbetaB cleavage, fluorescence polarization | inhibition, % at 5.59 µM | actives 0.41% (n = 320,000) | AID 434962;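 active = percent inhibition above the average of all tested compounds plus 3 SD, set per screening campaign, cut at about 16% in these data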;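 note: IDE supplied by intact live HEK cells; FP after avidin binding of uncleaved biotin substrate so inhibition keeps polarization high; 0% = DMSO wells and 100% = 60 µM reference IDE inhibitor Ii1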
IDE act: boosts human insulin-degrading enzyme activity in HEK cells | actives 0.073% (n = 340,000) | FAbeta-B cleavage, fluorescence polarization; 0% vehicle, 100% cell-free pure enzyme wells | P14735 | activation, % at 5.96 µM;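 active = activation above the mean of all tested compounds plus 3 SD, set per screening campaign, cut at about 17% in these data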
IDE inh confirm: confirmation of human insulin-degrading enzyme inhibitors in cells | inhibition, % at 5.59 µM | HEK cells, FAbetaB cleavage, fluorescence polarization | actives 51% (n = 1,200) | shares compounds with IDE inh;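 active = mean inhibition across triplicate wells above the cutoff set by the earlier primary insulin-degrading enzyme screen, cut at about 16% in these data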;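 note: 0% = DMSO wells and 100% = 60 µM reference IDE inhibitor Ii1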
HEK293 tox: counter-screen for IDE inhibitors: cytotoxicity in HEK cells. inhibition, % at 5.59 µM. AID 449730. HEK293 cytotoxicity, ATP luminescence. actives 28% (n = 1,200). shares compounds with IDE inh; in the data active = inhibition above about 22%;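 note: 0% = vehicle wells and 100% = reference cytotoxic drug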
* hit, by the source's call; nt = not tested or not shown. Rows were chosen to be rich in hits. Some 0.71% of all compounds tested hit in one or more screens of this group.

SMILES	RTF Ca sens inh	RTF Ca sens act	IDE inh	IDE act	IDE inh confirm	HEK293 tox
COc1ccc(N=Cc2oc3ccc4ccccc4c3c2O)cc1	-29.7	10.2	18.4*	-27.5	29.2*	5.3
Cc1cccc(C)c1N1CCN(c2cc(Cl)nc(N)n2)CC1	-2.7	-5.7	17.5*	-8.2	4.4	14.0
CC(=O)N1c2ccc(S(=O)(=O)N3CCC(C(=O)N4CCN(c5ccc(Cl)cc5)CC4)CC3)cc2CC1C (configuration not stated)	3.1	-2.0	19.6*	-22.4	10.1	37.8*
Cc1c(OCC(=O)N2CCC[C@@H]2C(=O)O)ccc2c3c(c(=O)oc12)CCC3	7.8	-4.6	8.8	1.4	nt	nt
CCc1ccc(Nc2n[n+](-c3ccccc3)c(-c3ccc(N(CC)CC)cc3)s2)cc1	-61.2	33.4*	19.4*	-8.4	22.6*	57.8*
O=C(Nc1ccnn1C1CCN(Cc2c[nH]c3ccccc23)CC1)c1ccccc1	0.5	5.1	2.1	0.9	nt	nt
O=C(NNS(=O)(=O)c1ccc(F)cc1)C1CC(c2cccnc2)=NO1 (configuration not stated)	-2.9	-3.7	-2.2	2.2	nt	nt
Cc1nnnn1-c1ccc(CC(=O)O)cc1	-1.3	2.9	-4.0	5.1	nt	nt
C=CCn1c(SCC(=O)N2CCc3ccccc3C2)nc2sc(CC)cc2c1=O	-16.4	-7.6	17.4*	-2.3	6.9	11.6
Cc1ccc(OCC(=O)NNC(=O)C2CCN(c3ncnc4sc(C)c(C)c34)CC2)cc1	-9.0	8.1	12.5	-8.9	nt	nt
NC(=O)CC(NC(=O)Cc1ccc(Br)cc1)c1ccc(N2CCC(Cc3ccccc3)CC2)c([N+](=O)[O-])c1 (configuration not stated)	-5.4	-5.7	1.2	7.0	nt	nt
COc1ccc(CNc2nc3ccccc3n2C)c(OC)c1	-7.7	-0.8	1.3	2.8	nt	nt
COc1cc(/C=C/c2nc3ccccc3c(=O)[nH]2)cc(Cl)c1O	-13.8	5.8	26.8*	-75.2	99.5*	6.0
O=C(/C=C/c1ccc(OCc2cccc(Cl)c2)cc1)N1CCOCC1	-6.8	2.9	18.0*	-6.2	9.5	18.0
COCCNC(=O)c1ccccc1NC(=O)CSc1ccc(C)cc1	-3.9	4.3	8.0	-0.3	nt	nt
N=c1ccn(CC(=O)c2ccc(-c3ccccc3)cc2)cc1	-2.7	3.5	43.1*	-26.9	11.0	88.4*
CCCc1cc(C(=O)Nc2ccc(C(=O)c3ccccc3)cc2)n(C)n1	0.2	4.2	18.8*	-10.7	3.6	23.1*
CS(=O)(=O)c1ccc(N)c(SSc2cc(S(C)(=O)=O)ccc2N)c1	-13.9	-3.6	30.4*	-24.0	26.7*	6.9
COc1ccc(Br)cc1/C=N/NC(=O)CNC(=O)C1COc2ccccc2O1 (configuration not stated)	1.5	-1.2	30.0*	-22.0	22.7*	1.6
CCCc1cc(=O)oc2cc(OCC(=O)N3C[C@H]4C[C@@H](C3)c3cccc(=O)n3C4)c(Cl)cc12	-11.9	3.6	-0.2	3.2	nt	nt
O=C(/C=C/c1ccc(F)cc1)N1CCCN(C(=O)/C=C/c2ccc(F)cc2)CC1	0.3	-1.2	24.4*	-12.2	6.9	5.5
CC(OC(=O)C1CCN(c2ccc(C(F)(F)F)cn2)CC1)C(=O)Nc1ccc(S(N)(=O)=O)cc1 (configuration not stated)	8.3	-1.5	18.2*	-15.7	6.5	5.1
O=c1[nH]nc(-c2ccccc2)c2ccccc12	-12.5	1.6	4.5	-7.6	nt	nt
Cc1ccc(-n2sc3ccccc3c2=O)cc1	4.6	-0.5	97.2*	-51.0	32.4*	99.4*
O=C(Nc1ccc(Br)cc1)c1cccc(N2C(=O)C3CCCCC3C2=O)c1 (configuration not stated)	-10.4	-2.1	-4.5	-0.1	nt	nt
SMILES	RTF Ca sens inh	RTF Ca sens act	IDE inh	IDE act	IDE inh confirm	HEK293 tox
Cc1ccc(S(=O)(=O)Nc2cc(C(C(=O)OC(C)C)C(=O)C(F)(F)F)c(O)c3ccccc23)c(C)c1 (configuration not stated)	2.1	-9.4	21.5*	-1.7	3.5	16.1
CC(=O)Nc1ccc(NC(=O)COc2cc(O)c3c(c2)OC(C)(C)CC3=O)cc1	0.7	5.0	0.4	-2.0	nt	nt
Nc1nnnn1/N=C/c1cc(Cl)cc(Cl)c1O	-44.8	32.1*	18.9*	-36.3	43.1*	7.5
Cc1oc2c(C)c3oc(=O)c(CCC(=O)N4C[C@H]5C[C@@H](C4)c4cccc(=O)n4C5)c(C)c3cc2c1C	-6.8	6.4	6.4	3.0	nt	nt
COc1cc(/C=C2/CC/C(=C/c3ccc(O)c(OC)c3)C2=O)ccc1O	-13.8	5.2	24.2*	-17.4	35.5*	31.9*
Cc1ccc2[nH]c3c(N4CCN(Cc5ccccc5)CC4)ncnc3c2c1	-7.9	-2.5	35.6*	-12.8	17.5*	40.5*
CC(C)CC[n+]1ccccc1/C=C/c1ccc(N(C)C)cc1	-47.8	27.4	36.9*	-11.5	68.8*	101.0*
Cc1cccc(-n2c(O)c(C=Nc3ccccc3-c3n[nH]c(=S)[nH]c3=O)c3ccccc3c2=O)n1	-2.5	0.8	21.5*	-29.9	16.8*	2.1
O=C(Cc1ccccc1)NCC(=O)Nc1ccccc1Br	1.9	-6.1	-2.8	0.7	nt	nt
CCCN1C(=O)/C(=C\C=C2/Sc3ccccc3N2CCO)SC1=S	-7.1	-1.5	10.5	-17.4	nt	nt
Cc1cc(C=C2C(=O)c3ccccc3C2=O)c(C)n1-c1ccc(C(=O)O)cc1	-1.5	-7.6	4.0	-1.3	nt	nt
COC(=O)c1cccc(N2CCCC2=O)c1	-9.2	-4.9	2.1	5.4	nt	nt
COc1ccc(C(=O)NCc2ccncc2)cc1S(=O)(=O)NCc1ccc(Cl)cc1	-3.7	-5.6	2.0	3.1	nt	nt
COC(=O)c1cc(NC(=O)c2ccc(-c3ccccc3)cc2)ccc1Cl	-11.6	-1.2	30.2*	-18.7	9.4	27.9*
CC(=O)c1sc(N/N=C\c2c(O)ccc3ccccc23)nc1C	-21.3	0.3	23.3*	-13.5	38.7*	38.5*
Cc1ccc(C(=O)Oc2ccc([N+](=O)[O-])cc2)cc1S(=O)(=O)N1CCCCCC1	3.8	1.6	-3.8	-0.4	nt	nt
CC(=O)N/C(=C\c1ccccc1)C(=O)OCC(=O)NC(C)C12CC3CC(CC(C3)C1)C2 (configuration not stated)	3.3	-5.2	16.6*	-0.9	-4.8	14.7
Clc1cc2cccnc2c2ccccc12	5.8	0.7	19.4*	-9.7	13.1	4.5
Cc1ccc(CCNC(=O)c2ccc(NC3=NC4CS(=O)(=O)CC4S3)cc2)cc1 (configuration not stated)	-9.7	1.2	10.0	-3.8	nt	nt
Cc1ccc2nc(/C(C#N)=C/c3ccc(O)c(O)c3)[nH]c2c1	-10.9	1.8	84.0*	-61.7	110.9*	14.8
Fc1ccc(CNC(=S)Nc2ccccc2Cl)cc1	-4.0	-1.9	5.2	-1.0	nt	nt
CC1=C(C(=O)Nc2ccc(Cl)cc2C(=O)N2CCC(C(N)=O)CC2)SCCO1	6.9	3.4	0.9	-0.8	nt	nt
Cc1ccc[n+](CC(=O)c2ccc(-c3ccccc3)cc2)c1	5.2	0.9	21.6*	0.7	8.0	15.8
C=CCc1cc(/C=C2/NC(=S)NC2=O)cc(OC)c1O	-7.2	0.1	36.4*	-47.8	87.6*	7.7
CCCCn1c(SCC(=O)N2CCN(c3ccccc3)CC2)nc2ccsc2c1=O	-2.7	4.8	21.1*	-14.2	6.3	19.4
COCCNCc1nc2sc(C)c(-c3ccccc3)c2c(=O)[nH]1	-3.2	0.0	0.6	4.3	nt	nt
Cc1ccc(C(=O)NCCc2nnc3ccc(NCCCN4CCOCC4)nn23)cc1	-3.0	-3.8	5.5	4.0	nt	nt

Screening results: PubChem, The Scripps Research Institute Molecular Screening Center
